The list is not random: actives were taken first. Their share in the collection is about 0.81%.
NCOA3 inh: human NCOA3 inhibition; Q9Y6Q9; HEK293 GAL4-SRC3 luciferase reporter, luminescence; inhibition, % at 3.6 µM; hit rate 0.17% among 360,000; AID 588352;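 active = inhibition above a per-campaign cutoff, the mean of all compounds plus 3 SD, cut at about 60% in these data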;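 note: 0% = DMSO-treated cells and 100% = gossypol-treated cells at 36 µM; higher means less SRC3-driven luciferase light from the GAL4 reporter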
NR2F2 inh: blocks human COUP-TFII nuclear receptor | P24468 | inhibition, % at 8.6 µM | HEK293T NGFI-A luciferase reporter, luminescence | hit rate 0.7% among 370,000;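 active = inhibition above a per-plate cutoff, mean inhibition of test wells between control levels plus 3 SD, cut at about 38% in these data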;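 note: cells cotransfected with COUP-TFII expression vector driving the NGFI-A reporter; 0% = median of COUP-TF2 test wells and 100% = reporter-only cells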
SRC2 inh: inhibits human steroid receptor coactivator 2. Q15596. hit rate 0.17% among 370,000. HEK293 GAL4-SRC2 luciferase reporter, luminescence. inhibition, % at 9 µM;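 active = inhibition above the mean inhibition of all tested compounds plus 3 SD, set per campaign, cut at about 52% in these data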;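 note: 0% = DMSO treated cells and 100% = cells given Gossypol at 36 µM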
SRC1 inh: human NCOA1 inhibition | hit rate 0.12% among 360,000 | Q15788 | inhibition, % at 3.6 µM | HEK293 GAL4-SRC1 luciferase reporter, luminescence;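 active = inhibition above the campaign mean plus 3 SD, with each screening campaign given its own cutoff, cut at about 60% in these data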;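 note: 0% = DMSO treated cells and 100% = gossypol at 36 µM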
Target sequence (Q15788 whole entry, looked up, the tested form may be a part): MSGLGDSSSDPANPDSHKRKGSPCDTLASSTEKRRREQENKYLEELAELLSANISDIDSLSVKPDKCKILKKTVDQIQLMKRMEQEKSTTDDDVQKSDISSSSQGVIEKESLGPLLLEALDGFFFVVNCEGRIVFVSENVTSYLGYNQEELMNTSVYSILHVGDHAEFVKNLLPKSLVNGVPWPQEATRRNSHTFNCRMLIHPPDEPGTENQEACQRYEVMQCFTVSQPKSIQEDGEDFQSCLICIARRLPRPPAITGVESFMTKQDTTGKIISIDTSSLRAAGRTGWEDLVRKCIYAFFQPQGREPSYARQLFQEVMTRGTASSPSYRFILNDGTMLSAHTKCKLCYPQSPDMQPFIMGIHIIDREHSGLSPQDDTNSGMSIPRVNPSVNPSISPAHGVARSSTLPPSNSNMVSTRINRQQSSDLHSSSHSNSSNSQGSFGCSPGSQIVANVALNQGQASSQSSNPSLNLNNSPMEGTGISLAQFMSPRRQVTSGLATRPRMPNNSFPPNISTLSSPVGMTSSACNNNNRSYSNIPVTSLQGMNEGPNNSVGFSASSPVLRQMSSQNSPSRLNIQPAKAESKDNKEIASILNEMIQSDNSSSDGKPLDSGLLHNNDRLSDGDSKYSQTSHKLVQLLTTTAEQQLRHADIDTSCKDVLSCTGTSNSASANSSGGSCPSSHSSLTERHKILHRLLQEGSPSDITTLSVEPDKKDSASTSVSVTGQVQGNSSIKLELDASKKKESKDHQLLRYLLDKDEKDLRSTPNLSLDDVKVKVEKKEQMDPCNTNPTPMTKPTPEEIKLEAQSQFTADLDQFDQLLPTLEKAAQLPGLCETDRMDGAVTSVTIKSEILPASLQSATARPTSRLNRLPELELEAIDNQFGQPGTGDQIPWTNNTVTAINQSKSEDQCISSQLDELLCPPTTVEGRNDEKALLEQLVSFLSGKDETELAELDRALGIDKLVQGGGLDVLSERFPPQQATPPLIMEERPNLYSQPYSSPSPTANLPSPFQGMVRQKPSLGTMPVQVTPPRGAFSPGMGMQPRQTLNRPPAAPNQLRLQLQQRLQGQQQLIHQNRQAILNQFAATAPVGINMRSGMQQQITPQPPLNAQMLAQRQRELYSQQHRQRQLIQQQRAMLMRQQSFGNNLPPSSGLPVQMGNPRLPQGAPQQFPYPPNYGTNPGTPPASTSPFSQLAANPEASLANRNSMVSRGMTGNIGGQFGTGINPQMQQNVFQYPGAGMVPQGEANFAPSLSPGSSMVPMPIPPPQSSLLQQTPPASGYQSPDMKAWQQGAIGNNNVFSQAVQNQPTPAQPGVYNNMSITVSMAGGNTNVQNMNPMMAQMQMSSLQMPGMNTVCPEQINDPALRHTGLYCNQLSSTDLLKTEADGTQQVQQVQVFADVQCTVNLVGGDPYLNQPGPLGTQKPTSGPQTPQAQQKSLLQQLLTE
NR5A2 inv ag: inverse agonists of human LRH-1 (NR5A2) | inhibition, % at 3.6 µM | O00482 | hit rate 0.13% among 360,000 | HEK293T StAR-luciferase reporter, LRH-1 transfected, 24 h | AID 602396;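 active = inhibition above the mean inhibition of all tested compounds plus 3 SD, cut at about 73% in these data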;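 note: 0% = DMSO wells and 100% = reporter-only cells lacking LRH-1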
VP16 Luc counter: inhibits VP16 reporter, flagging COUP-TFII antagonist hits | shares compounds with NR2F2 inh | HEK293 Gal4-VP16 luciferase reporter, luminescence | inhibition, % at 8.5 µM | hit rate 25% among 2,500 | AID 687007; in the data active = inhibition above about 13%
NR2F2 inh conf: COUP-TFII (NR2F2) inhibition, confirmation assay. hit rate 45% among 2,500. HEK293 NGFI-A luciferase reporter, luminescence. inhibition, % at 8.5 µM. shares compounds with NR2F2 inh. AID 687008;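 active = mean inhibition over three repeats above a set limit taken from the earlier primary screen, cut at about 38% in these data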;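 note: 100% = cells given the luciferase reporter alone without the COUP-TF2 vector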
Starred values were filed as active, the others as inactive; . = not tested or not shown.

SMILES | NCOA3 inh | NR2F2 inh | SRC2 inh | SRC1 inh | NR5A2 inv ag | VP16 Luc counter | NR2F2 inh conf
Fc1ccc(CN2CCN(c3ncc(Cc4ccccc4)cn3)CC2)c(Cl)c1 | . | 51* | 24 | . | . | 6 | 47*
COc1ccc2c(c1)/C(=C\c1cccc(/C=C3/C(=O)Nc4ccc(OC)cc43)n1)C(=O)N2 | 19 | 70* | 55* | 3 | 22 | 75* | 95*
Cc1ccccc1OCCn1cc(C(=S)N2CCCC2)c2ccccc21 | 3 | 1 | -15 | 0 | -25 | . | .
COc1ccc(-c2ccc3c(n2)CCCN3S(=O)(=O)c2cccs2)cc1 | . | -8 | 9 | . | . | . | .
C=CC[n+]1c(/C=C2\C=Cc3cc(C)ccc3N2CC)ccc2ccccc21 | 71* | 75* | 16 | 27 | 89* | 18* | 76*
COC(=O)c1ccccc1NS(C)(=O)=O | 10 | 103* | 8 | -1 | 20 | -3 | -6
CC(COc1ccc(OC(F)(F)F)cc1)CN1CCC(C(O)(c2ccccc2)c2ccccc2)CC1 (centres undefined) | . | 7 | 14 | . | . | . | .
N#CCC[C@H]1CC[C@]2(CCCN(c3ccccc3)C2)O1 | . | -13 | -6 | . | . | . | .
CN(c1ccccc1)S(=O)(=O)c1ccc(C(=O)Nc2cccc(S(=O)(=O)N3CCOCC3)c2)cc1 | 12 | 56* | 8 | 19 | 20 | 0 | 43*
N#Cc1cc2ccccc2nc1SCC(=O)Nc1ccc(S(=O)(=O)N2CCCC2)cc1 | 24 | 39* | 14 | -20 | -2 | -8 | 2
COC(=O)[C@]12C[C@H](CC(=O)N3CCCC3)C(=O)N(CCc3ccc(OC)c(OC)c3)C1=C[C@H](C(C)(C)C)O[C@@H]2C | . | -18 | -6 | . | . | . | .
O=C(Nc1cccc(S(=O)(=O)N2CCOCC2)c1)c1cccc(S(=O)(=O)N2CCCC2)c1 | 2 | 21 | -8 | -9 | 3 | . | .
CN1CCN(S(=O)(=O)c2ccc3c(c2)OCCO3)CC1 | 8 | 2 | -6 | 4 | 13 | . | .
c1ccc(CNc2ncnc3ccccc23)cc1 | 42 | 64* | 38 | 38 | 25 | 8 | 53*
COC(=O)c1c(NC(=O)CCCC(=O)O)sc(C)c1C | -3 | -6 | 24 | 15 | -1 | . | .
CC(C)c1ccc(-c2nc3ccccc3s2)cc1 | 87* | 89* | 80* | 82* | 82* | 68* | 98*
COc1ccc(-c2noc(CCC(=O)Nc3cccnc3)n2)cc1 | -33 | 1 | 8 | -16 | -8 | . | .
O=C(NCCN1CCC(Cc2ccccc2)CC1)C1CCCN(S(=O)(=O)c2ccccc2[N+](=O)[O-])C1 (centres undefined) | . | 31 | 32 | . | . | . | .
COc1cccc(Oc2ccc(S(=O)(=O)N3CCOCC3)cc2[N+](=O)[O-])c1 | 3 | 44* | -6 | -7 | -4 | -9 | 0
CC1(Cc2cccc(F)c2)C(=O)Nc2ccc(-c3cccnc3)cc21 (centres undefined) | 55 | 48* | 52 | 61 | 17 | 9 | 18
Cc1ccc(C)c(NC(=O)[C@@H]2CCCN2S(=O)(=O)c2cccc3cccnc23)c1 | . | -17 | . | . | . | . | .
CCN(CC)CCC(=O)N1C/C(=C/c2ccccc2)C(=O)/C(=C\c2ccccc2)C1 | -8 | 74* | 37 | -85 | 70 | 67* | 65*
COc1ccc(N/C(N)=N/c2nc(C)cc(C)n2)cc1 | 8 | -5 | 23 | -1 | 16 | . | .
O=C(NCCc1c[nH]c2ccccc12)c1cc([N+](=O)[O-])cc([N+](=O)[O-])c1 | 12 | 12 | 14 | 2 | 10 | . | .
Cc1cc(-c2n[nH]c(=S)n2N=Cc2cc(Br)ccc2F)n[nH]1 | . | -10 | 10 | . | . | . | .
SMILES | NCOA3 inh | NR2F2 inh | SRC2 inh | SRC1 inh | NR5A2 inv ag | VP16 Luc counter | NR2F2 inh conf
O=C(Nc1ccc(OC(F)(F)F)cc1)Nc1nc2ncccn2c1-c1ccc(C(F)(F)F)cc1 | . | 3 | -40 | . | . | . | .
c1nc(NCC2CCCOC2)c2cc(-c3ccc4c(c3)OCO4)ccc2n1 (centres undefined) | . | -16 | . | . | . | . | .
Cc1nc2ccccc2c2oc(C(=O)N3CCC(N4CCCCC4)CC3)cc12 | 6 | . | . | 9 | -79 | . | .
CC(C)(C)C(=O)Nc1ccc(NC(=O)c2ccco2)nc1 | 78* | 84* | 82* | 79* | 75* | 78* | 95*
CN(C)C(=O)c1ccc(NC(=O)c2cccc(S(=O)(=O)N3CCN(Cc4ccccc4)CC3)c2)cc1 | 12 | 10 | 5 | -15 | 2 | . | .
CCCN(CCC)c1nc(-c2ccccn2)nc2ccccc12 | 64* | 57* | 8 | 50 | 28 | -1 | 31
CCNC(=O)N(C)[C@H]1C[C@H]2c3[nH]c4cccc(-c5cccc(F)c5)c4c3CCN2C(=O)[C@H]1[C@H](C)O | . | -8 | -1 | . | . | . | .
C(=Cc1cccnc1)c1ccncc1 | 12 | 6 | 11 | 21 | 6 | . | .
CCOc1ccccc1NC(=O)C(NCC1CCCCC1)c1ccccc1 (centres undefined) | 17 | 11 | 15 | 1 | 7 | . | .
COC(=O)[C@]12C[C@H](CC(=O)NCC3CCCCC3)C(=O)N(Cc3cccc4ccccc34)C1=C[C@H](C(C)(C)C)O[C@@H]2C | . | -2 | -35 | . | . | . | .
O=C(N/N=C/c1ccc[nH]1)c1ccccc1OCc1ccc(F)cc1 | -8 | 4 | -5 | -8 | -10 | . | .
COCc1cc(N2CCN(C(=O)OC(C)(C)C)C[C@@H]2C)ccc1N1CCN(Cc2ccccc2)[C@@H](C)C1 | . | 37* | -3 | . | . | 5 | 16
CCN(CC)C(=O)CSc1nnc(-c2ccccn2)n1C | . | -23 | -19 | . | . | . | .
COc1cccc2c1C(=O)c1c(O)c3c(c(O)c1C2=O)CC(O)(C(C)=O)CC3OC1CC(N(C)C)C(O)C(C)O1 (centres undefined) | 85* | 53* | 55* | 75* | 97* | 15* | 20
CC1(c2ccccc2)CC(=O)N(c2ccc(NC(=O)c3ccccn3)cc2Cl)C1=O (centres undefined) | . | 17 | . | . | . | . | .
Cc1cc(N2CCN(C(=O)Oc3ccc(-c4ccccc4)cn3)CC2)c2ccccc2n1 | . | 87* | 31 | . | . | 5 | 38*
Cc1nc2sc(C(N)=O)c(N)c2c2c1CCCC2 | 52 | 51* | 39 | 42 | 4 | 9 | 21
CC(=O)N1c2ccc(S(=O)(=O)N3CCC(C(=O)Nc4cccc(C)n4)CC3)cc2CC1C (centres undefined) | 18 | 54* | 25 | 15 | 52 | 7 | 54*
CC(=O)N1CCSc2ccc(S(=O)(=O)Nc3cccc(C)c3)cc21 | 12 | 37* | 1 | 17 | 26 | -5 | 7
